# Source: PubChem BioAssay (NCI)
# Compounds without any hit were thinned out: in the full panel of roughly 83,000, 20% have a hit.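 Each cell line was grown in a 96-well plate and treated with one concentration of compound for 48 hours. Values below 10 were considered active.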 A number with no mark means an inactive call. The source made the active and inactive calls.
# Columns and labels:
# Experiment in all cases: NCI-60 one-dose screen, 48 h (100 = growth as untreated, 0 = no growth, -100 = all killed)
# Settings in all cases: 10 µM unless noted
# DU-145 prostate = tested on: DU-145 prostate
# K-562 leukemia = tested on: K-562 leukemia
# MALME-3M melanoma = tested on: MALME-3M melanoma
# MDA-MB-231 breast = tested on: MDA-MB-231 breast
# RXF 393 renal = tested on: RXF 393 renal
# SF-268 CNS = tested on: SF-268 CNS
# SF-295 CNS = tested on: SF-295 CNS
# SF-539 CNS = tested on: SF-539 CNS
# UACC-257 melanoma = tested on: UACC-257 melanoma
# M14 melanoma = tested on: M14 melanoma
# HCT-15 colon = tested on: HCT-15 colon
# HT29 colon = tested on: HT29 colon
# SNB-75 CNS = tested on: SNB-75 CNS
# SNB-19 CNS = tested on: SNB-19 CNS
# U251 CNS = tested on: U251 CNS
# PC-3 prostate = tested on: PC-3 prostate
# SK-MEL-5 melanoma = tested on: SK-MEL-5 melanoma
# UACC-62 melanoma = tested on: UACC-62 melanoma
# LOX IMVI melanoma = tested on: LOX IMVI melanoma
# SK-MEL-28 melanoma = tested on: SK-MEL-28 melanoma
SMILES,growth (DU-145 prostate),growth (K-562 leukemia),growth (MALME-3M melanoma),growth (MDA-MB-231 breast),growth (RXF 393 renal),growth (SF-268 CNS),growth (SF-295 CNS),growth (SF-539 CNS),growth (UACC-257 melanoma),growth (M14 melanoma),growth (HCT-15 colon),growth (HT29 colon),growth (SNB-75 CNS),growth (SNB-19 CNS),growth (U251 CNS),growth (PC-3 prostate),growth (SK-MEL-5 melanoma),growth (UACC-62 melanoma),growth (LOX IMVI melanoma),growth (SK-MEL-28 melanoma)
O=c1onc(-c2ccccc2)c2ccccc12,113%,105%,121%,97%,90.5%,113%,101%,122%,120%,118%,115%,109%,109%,104%,98.7%,102%,103%,103%,97.5%,103%
COC(=O)c1c2c(c(C)[n+]([O-])c1C)C(=O)C=C(NCc1ccc(Cl)cc1)C2=O,-83.7% (active),1.55% (active),-95% (active),-20.7% (active),-31.7% (active),0.305% (active),-59.7% (active),-89.8% (active),-84.7% (active),-85.5% (active),-54.8% (active),2.63% (active),-94.8% (active),-23.5% (active),-7.46% (active),1.07% (active),-98.8% (active),-65.5% (active),-23.2% (active),10.6%
COc1ncnc2c1ncn2C/C(Br)=C(\Br)CCl,36.8%,7.96% (active),-6.59% (active),41.8%,70.1%,11.6%,97.2%,11.8%,-40.5% (active),-24.6% (active),31.6%,-56.8% (active),46.6%,89.9%,-71.8% (active),46.4%,53.7%,57.3%,-87.2% (active),77.4%
COc1cc2cc(Oc3ccc(NC(=O)Nc4ccc(Cl)c(C(F)(F)F)c4)cc3)c(C)nc2cc1OCCN1CCCCC1,-85.2% (active),-48.1% (active),-78.4% (active),-87.2% (active),44.2%,3.42% (active),57.5%,-89.8% (active),-49.4% (active),-67.4% (active),-81.8% (active),-68% (active),-57.9% (active),-51.7% (active),-76.4% (active),-55.3% (active),-76.1% (active),72.6%,-97.1% (active),-86% (active)
COc1ccc(S(=O)(=O)ON=C2C=C(C)C(=O)C(C)=C2)cc1,101%,48.7%,102%,62.5%,81.6%,92.6%,93%,94%,98.6%,99.9%,85.9%,93.3%,69.1%,113%,94.4%,86%,98.2%,91.2%,62%,96.8%
COc1cc(CNCCN2C(=O)c3ccc4c5c(ccc(c35)C2=O)C(=O)N(CCNCc2cc(OC)c(OC)c(OC)c2)C4=O)cc(OC)c1OC,-56.8% (active),-4.93% (active),-50.5% (active),-83.9% (active),-94.9% (active),-46.8% (active),-68% (active),-84% (active),-70.9% (active),-96.9% (active),-66.2% (active),-52.3% (active),-98% (active),-79.8% (active),-68.1% (active),-73.1% (active),-87.7% (active),-92.4% (active),-99% (active),-89.3% (active)
NC(=O)c1cccc(-n2ccc3cc(NC(=O)Nc4ccc(Cl)c(Cl)c4)ccc32)n1,83.7%,63.4%,85%,79.1%,6.33% (active),83%,68.8%,64.1%,89.9%,78%,59.7%,60.9%,68.5%,86.3%,66.7%,73.3%,74.1%,83.2%,81.9%,88.1%
COc1ccc(/C=N/OCC(O)CNCc2ccccc2)cc1OC1CCCC1 (stereo not given),105%,78%,106%,101%,95.5%,91.7%,103%,98%,97.2%,98.4%,102%,104%,77.9%,95.2%,99.6%,86.7%,93.3%,98.3%,91.4%,109%
